# Test results as given in PubChem BioAssay AID1347426 (Functional Genomics Laboratory (NCATS/FGL), 2020).
# About 1,400 (4.5%) of roughly 31,000 sequences were called active. This is one part of a sample in which actives are shown more often than they occur.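 How the source made its calls: active means median seed-adjusted z-score above 1 or below -1; inactive means the rest.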
# Assay: Novel Modifiers of Survival Motor Neuron (SMN) Protein: Gene Identification via Genome-wide siRNA Screen;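 further: luminescence tracks full-length SMN protein made from the SMN2 reporter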
# Settings: HEK293T SMN2-luciferase reporter, siRNA knockdown, 72 h; actives lie on both sides
# How it was run: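 Genome-wide siRNA screen (10418 genes, 3 siRNAs each, 1 pmol per well) by reverse transfection in HEK293T cells stably carrying an SMN2-luciferase reporter; luminescence after 72 hours, normalized to negative-control siRNA, log10-transformed, MAD-scored.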
row,Sequence,median seed-adjusted z-score
1,GUACCUCAAUUUAAUAUCUTT against UGCGL2,-0.456 (inactive)
2,GAGUUUUUCGAGCUCAUGATT against PGS1,1.36 (active)
3,GAUGAAGAAUGAUAAGUCATT against HNRNPC,-2.15 (active)
4,GCUCAUCUGGAUAACCUGATT against ZNF513,-0.0616 (inactive)
5,GCCCAUAUUUCAUCGUGUATT against NPY,-0.0606 (inactive)
6,CGUGCUUUGAGUACCCGAATT against TAT,0.257 (inactive)
7,GCAGAACUGACAGUCGAUATT against DMTF1,0.396 (inactive)
8,GGAGACAAGCACAAGCUGATT against S100B,0.862 (inactive)
9,CCACCUAUAAAGUUCUAAATT against CAPRIN1,1.36 (active)
10,GCAUCCCACUACUACAAAUTT against KSR2,-0.371 (inactive)
11,GUAAGUCCCUUUAUUCACATT against GFRA4,-1.59 (active)
12,GGGACCAAAAUCAAUGAAATT against PCBP3,-0.0373 (inactive)
13,AGAGCAUCCUAAACGACCATT against SMUG1,-1.38 (active)
14,AGGACAAGCUGAAAAUCCATT against ZBTB7C,0.447 (inactive)
15,CAUCAAUGACUCACCCUUUTT against RTN4R,-0.536 (inactive)
16,GCAAUUACAUUGUACGCUUTT against ETFDH,0.154 (inactive)
17,GAAAGAUGGUGUUGACUUUTT against ALDOB,-1.34 (active)
18,CCACAAAGACCGUCGCUUUTT against RHOBTB2,-0.139 (inactive)
19,CUACUGUUCUUGACCACAATT against DHX15,1.36 (active)
20,CAAUCCUGACUCAAACUAATT against RAG2,0.138 (inactive)
21,GGAAUUCUUUGGGCUGAAATT against MMP1,0.205 (inactive)
22,GCUUUUCCAUUAUAAGGCATT against FOXE1,-0.316 (inactive)

row,Sequence,median seed-adjusted z-score
1,GAAGAGUGCUUGAAAUUUUTT against GFRA1,0.125 (inactive)
2,CAACAACAAUCAUAGCUGATT against SSBP1,-0.456 (inactive)
3,GAAGUAUGAAGAAGAAGUATT against KRT83,1.15 (active)
4,GAGAAGGCCUAUUCAGACATT against ZBTB7C,0.447 (inactive)
5,GCUGAGAUUUUCAAUAAGATT against NR1H4,-0.056 (inactive)
6,CGUCAGUGCUUCGCAUACATT against ZBTB45,0 (inactive)
7,GAAUGAUAUUGUCCAUCGATT against CDKL5,-0.256 (inactive)
8,GCUAAUCCAUUUGAUGACATT against PYGO1,-1.23 (active)
9,GGAGAAAAACUAUAUGAAUTT against ZNF585B,0.158 (inactive)
10,CCAGGAGAAAUAUAAGUCATT against ZNF627,0.204 (inactive)
11,AACCCAUCGUUCCAUAUUATT against PPOX,0.519 (inactive)
12,GGCUAGCUGAUAUCAGUUUTT against DDX31,0.0144 (inactive)
13,CCGUGUACGUGGAUGAUGATT against LPHN1,-1.03 (active)
14,AGGCAUUCCUCGGAAGUCATT against SMAD7,-0.25 (inactive)
15,CAGGUUCUCUAAUUGAACATT against NFX1,-0.256 (inactive)
16,AAGAGUCAGUUUUCAGAUATT against CHID1,0.199 (inactive)
17,GCUCAUCGUGGGUCUCCUATT against POR,0.189 (inactive)
18,CCAACAUCGAGUCCCUCAATT against SLC29A3,-0.0626 (inactive)
19,CGGCUGGGUCUGUACCAAATT against TLX2,-0.182 (inactive)
20,GGAAGAAUUUCAGUCAGAATT against ZNF436,0.00767 (inactive)
21,GAUCUUGGAUGGAUUGCUATT against OCA2,0.457 (inactive)
22,GCUCAGCUCUGGUACUUUATT against GTF2H4,-0.261 (inactive)

row,Sequence,median seed-adjusted z-score
1,GGAAAUCUCGGAGAUCACATT against MLYCD,-0.154 (inactive)
2,GGCUAUCAUCUACACCCGATT against UGCG,0.492 (inactive)
3,GGCACUCAGCGCAAGAAGATT against TIGD5,0 (inactive)
4,GAAUCUUGCCCGUCUAUAATT against RSC1A1,0.438 (inactive)
5,AGAUAUAUAAAUCAACGAATT against LSM3,-1.36 (active)
6,CGCCUUAUACUUUACCAAATT against MGC16703,0.55 (inactive)
7,GACCAUACCCAGUACCGAUTT against MYH15,-0.939 (inactive)
8,GGUUAGACAUCAGUCCUUUTT against DHX15,1.36 (active)
9,GAGACCUAAUGUUUCAUAUTT against PRKCI,0.386 (inactive)
10,CGACAAUAUUCCUUGAUGATT against CTGLF1,0.0231 (inactive)
11,AGACCAUCGCAGAGACAGATT against SLC31A2,0.401 (inactive)
12,AGAUAAGGAUGAAUUGAUATT against KLRB1,-0.44 (inactive)
13,CCAAGGACCUGGUCUGAAATT against CUGBP1,0.086 (inactive)
14,CAGUCUUACUGGGAACAAUTT against TGDS,-0.196 (inactive)
15,UAUGGGCUCUUGAACCAAATT against MTNR1B,-0.393 (inactive)
16,CAGCUUCGAUAUAAGGAAATT against MYST2,-1.46 (active)
17,CGGUCAUUUCGUCGAGAUATT against HSF5,0.369 (inactive)
18,GAAUUGGAGAGCACCAAUATT against POLR2B,-4.81 (active)
19,GGAUGUUGAUGAAGGCAAATT against LDHAL6A,-0.15 (inactive)
20,GCAGAUUUUGAGCAACUGATT against TRIM5,0.0758 (inactive)
21,AUGCUGAUCAGGAAAAGUATT against TEX13A,-1.22 (active)
22,GGCGAACUGUUUUAGAAGATT against CCNB2,0.0328 (inactive)

row,Sequence,median seed-adjusted z-score
1,CGUGAUUGACUAUGAGGAATT against GRM6,-0.0544 (inactive)
2,CAGUGUUCCUAUUAGAUGATT against LONP2,1.52 (active)
3,GCGGAACACGAAGAAGUAATT against TMPRSS11E,0.0512 (inactive)
4,AGAUGAGGAGUGUCGUCAATT against KLK13,0.452 (inactive)
5,GGUCUUCAGUGAACAGUUUTT against ZNF562,-0.0954 (inactive)
6,GUCUGUAGUUCACCCGUUATT against USP9Y,0.012 (inactive)
7,CGCUGAUUUUCGAGUGUAATT against EHMT2,0.295 (inactive)
8,GACACCUUCUUAGACGAUATT against AMPD1,0.378 (inactive)
9,GGAGAUAAGAGAUCAUAUUTT against OXNAD1,0.36 (inactive)
10,GGUUUUUCAAGUACGAAAATT against RPS6KB1,1.4 (active)
11,GGAACUGCUGCAUUAGAUATT against ITCH,0.199 (inactive)
12,ACUUAGCACUUUAUAUUUATT against DUSP2,0.576 (inactive)
13,CGGAUGCACAAGCUAAAUATT against BHLHA15,-0.199 (inactive)
14,GUGCCUAAGUCUUUAGUUUTT against IFI35,0.105 (inactive)
15,GGUCUACGUGAACAACUCUTT against KCNMB4,0 (inactive)
16,GCUUUAUGUGGGCUCAUUATT against RBM39,-1.82 (active)
17,GAUUUCUAGGCAUCCCGUATT against ARSA,0.0938 (inactive)
18,GCAACAACCUGAUUAAGGATT against MED24,-2.3 (active)
19,GCAUCUACCGGAUCCUGAUTT against DDX49,0.0816 (inactive)
20,CGCAGGUUCUACCAGAUGATT against HS3ST6,0 (inactive)
21,CGGGAACACGUUUCAGGGATT against GPR157,0.152 (inactive)
22,CCACCUAGCUUGUAACGAATT against EP400,1.83 (active)

row,Sequence,median seed-adjusted z-score
1,GGACUACAAAGGUUCUCGATT against CDH18,0.21 (inactive)
2,CUAUUAGGUUGACCAAUAATT against OSGEPL1,-0.708 (inactive)
3,ACAGGCCUGUGAAACCCUATT against PEX5,-0.0414 (inactive)
4,CCAAAGAUAUCGGACCCUATT against PI4K2A,-0.486 (inactive)
5,GCACCAGCGAGAGAAGAGATT against PLA2G3,0.543 (inactive)
6,GGAACUUACUACAACUCCATT against TMPRSS6,1.29 (active)
7,CCAACAUGCUAAUCACCUATT against MAP3K12,-0.6 (inactive)
8,GAACUUGUCUUGCGCAAAATT against ZEB1,-0.163 (inactive)
9,GGUCGAGUUCUACUACAAATT against IPO11,-0.245 (inactive)
10,CCAGGACUUUGUUACUGCATT against TIGD6,-0.443 (inactive)
11,CGAUAACGACAGUAAAUCATT against CACNA2D1,-0.541 (inactive)
12,CAAGGUUGAUGGGCGUGUATT against HNRNPA3,0.915 (inactive)
13,CACCAGCGACGGGAUCUUATT against RHOBTB2,-0.139 (inactive)
14,GAGAGACUCAAGAACGUGATT against ARCN1,-1.25 (active)
15,GGAACUCAUUAUACAAUGATT against CLCN3,-0.0801 (inactive)
16,AGUUCAUUCUGACAGAUGATT against VDR,-0.031 (inactive)
17,UCACGGCUCUGUUGAAUGUTT against DUSP4,-0.176 (inactive)
18,GCAUAAAACUGAAGGUGGATT against PTPRN,-0.272 (inactive)
19,GGGCAAUGAUAGAAAGAAUTT against STK35,0.519 (inactive)
20,CAAUUGGAAUCGUCUUUUUTT against UBAC2,0.611 (inactive)
21,CGUGUUUAUAAUUACCGAATT against MED14,-3.22 (active)
